Laboratory results from PubChem BioAssay.
The other results are listed elsewhere or left out. Active and inactive are the calls of the source. Unless noted, no rule for the calls is given here.

Assays:
[1] = target: Regulator of G-protein signaling 16 (Homo sapiens) (UniProt O15492); assay: modulators of RGS–Galpha-o binding, primary screen, biochemical, multiplexed beads, flow cytometry, RGS4/7/8/16/19 (AID 1504); details: multiplexed bead flow cytometry, measured here: RGS16 interaction, at 10 µM;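 also: fluorescently labeled Galpha-o bound to GDP with aluminium fluoride binding biotinylated RGS beads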
[2] = target: Regulator of G-protein signaling 19 (Homo sapiens) (UniProt P49795); assay: as above; details: multiplexed bead flow cytometry, measured here: RGS19 interaction, at 10 µM
[3] = target: Regulator of G-protein signaling 4 (Homo sapiens) + Guanine nucleotide-binding protein G(o) subunit alpha (Homo sapiens) (UniProt P49798+P09471); assay: as above; details: multiplexed bead flow cytometry, at 10 µM
Sequence of Regulator of G-protein signaling 4 (Homo sapiens) + Guanine nucleotide-binding protein G(o) subunit alpha (Homo sapiens) (P09471 whole entry, looked up): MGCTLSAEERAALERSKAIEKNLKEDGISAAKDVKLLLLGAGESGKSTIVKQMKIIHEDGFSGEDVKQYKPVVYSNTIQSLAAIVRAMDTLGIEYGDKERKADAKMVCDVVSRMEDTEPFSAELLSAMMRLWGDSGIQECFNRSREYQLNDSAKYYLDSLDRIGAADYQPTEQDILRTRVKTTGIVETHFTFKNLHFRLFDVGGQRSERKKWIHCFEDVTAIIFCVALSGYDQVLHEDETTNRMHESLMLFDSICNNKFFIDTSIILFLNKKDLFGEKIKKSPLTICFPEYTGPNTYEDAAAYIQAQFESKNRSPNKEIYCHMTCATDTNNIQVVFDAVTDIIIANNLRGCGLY
Sequence of Regulator of G-protein signaling 4 (Homo sapiens) + Guanine nucleotide-binding protein G(o) subunit alpha (Homo sapiens) (P49798 whole entry, looked up): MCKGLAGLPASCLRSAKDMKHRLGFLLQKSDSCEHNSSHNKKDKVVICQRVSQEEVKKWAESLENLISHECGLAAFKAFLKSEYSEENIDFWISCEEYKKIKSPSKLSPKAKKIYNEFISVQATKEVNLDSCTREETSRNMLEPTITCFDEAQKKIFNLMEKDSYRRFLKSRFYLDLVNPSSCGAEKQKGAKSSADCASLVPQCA

[4] = target: Regulator of G-protein signaling 7 (Homo sapiens) (UniProt P49802); assay: as above; details: multiplexed bead flow cytometry, measured here: RGS7 interaction, at 10 µM
[5] = target: Regulator of G-protein signaling 8 (Homo sapiens) (UniProt P57771); assay: as above; details: multiplexed bead flow cytometry, measured here: RGS8 interaction, at 10 µM
[6] = disruption of biotin probe capture by avidin, counter-screen for RGS protein interaction modulators, biochemical, flow cytometry, bead-based (AID 1783;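 active = inhibition above 50%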;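 also: median green fluorescence of gated singlet beads compared with DMSO control wells; 0% = DMSO wells and 100% = complete loss of bead fluorescence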); details: streptavidin beads, fluorescein-biotin binding; at 10 µM, stronger effect = higher value
[7] = target: Guanine nucleotide-binding protein G(o) subunit alpha (Homo sapiens) (UniProt P09471); assay: RGS8-Galphao binding modulators, confirmation, biochemical, multiplexed bead flow cytometry, single concentration (AID 1836; in the data active = binding response below about 72% or above about 130%; inactive = in between;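 also: Galphao activated as GDP AlF4 complex before binding bead RGS8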); details: bead-based flow cytometry RGS8-Galphao binding, fluorescence; at 10 µM; actives lie on both sides
Sequence of Guanine nucleotide-binding protein G(o) subunit alpha (Homo sapiens) (P09471 whole entry, looked up): as the sequence (P09471 whole entry, looked up) above

[8] = target: Guanine nucleotide-binding protein G(o) subunit alpha (Homo sapiens) (UniProt P09471); assay: RGS7-Galphao binding modulators, confirmation, biochemical, multiplexed bead flow cytometry, single concentration (AID 1837; in the data active = response below about 75% or above about 130%; inactive = in between;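 also: fluorescent Galphao activated with GDP and aluminum fluoride binding bead-coupled RGS7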); details: bead-based flow cytometry RGS7-Galphao binding; at 10 µM; actives lie on both sides
[9] = target: Regulator of G-protein signaling 16 (Homo sapiens) + Guanine nucleotide-binding protein G(o) subunit alpha (Homo sapiens) (UniProt O15492+P09471); assay: modulators of RGS16-Galphao protein binding, confirmation, biochemical, single concentration, multiplexed bead flow cytometry (AID 1838; in the data active = response below about 74% or above about 130%; inactive = in between;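 also: Galphao activated as the GDP aluminium fluoride complex binding bead-coupled RGS16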); details: bead-based flow cytometry, at 10 µM, actives lie on both sides
Sequence of Regulator of G-protein signaling 16 (Homo sapiens) + Guanine nucleotide-binding protein G(o) subunit alpha (Homo sapiens) (O15492 whole entry, looked up): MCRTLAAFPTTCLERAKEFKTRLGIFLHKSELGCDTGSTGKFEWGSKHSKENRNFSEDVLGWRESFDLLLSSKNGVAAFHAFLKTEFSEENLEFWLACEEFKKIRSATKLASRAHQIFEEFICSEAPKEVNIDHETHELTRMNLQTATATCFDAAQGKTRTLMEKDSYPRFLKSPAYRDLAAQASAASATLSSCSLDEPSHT
Sequence of Regulator of G-protein signaling 16 (Homo sapiens) + Guanine nucleotide-binding protein G(o) subunit alpha (Homo sapiens) (P09471 whole entry, looked up): as the sequence (P09471 whole entry, looked up) above

[10] = target: Guanine nucleotide-binding protein G(o) subunit alpha (Homo sapiens) (UniProt P09471); assay: modulators of RGS4-Galphao protein binding, confirmation, biochemical, single concentration, multiplexed bead flow cytometry (AID 1840; in the data active = binding response below about 74% or above about 130%; inactive = in between); details: at 10 µM, actives lie on both sides
[11] = target: Guanine nucleotide-binding protein G(o) subunit alpha (Homo sapiens) + Regulator of G-protein signaling 19 (Homo sapiens) (UniProt P09471+P49795); assay: regulators of RGS19-Galphao binding, confirmation, biochemical, single point, multiplexed bead flow cytometry (AID 1841; in the data active = response below about 50% or above about 160%; inactive = in between;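 also: 100% = no compound control and 0% = blank background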); details: bead-based flow cytometry RGS19-Galphao binding; at 10 µM; actives lie on both sides
Sequence of Guanine nucleotide-binding protein G(o) subunit alpha (Homo sapiens) + Regulator of G-protein signaling 19 (Homo sapiens) (P09471 whole entry, looked up): as above
Sequence of Guanine nucleotide-binding protein G(o) subunit alpha (Homo sapiens) + Regulator of G-protein signaling 19 (Homo sapiens) (P49795 whole entry, looked up): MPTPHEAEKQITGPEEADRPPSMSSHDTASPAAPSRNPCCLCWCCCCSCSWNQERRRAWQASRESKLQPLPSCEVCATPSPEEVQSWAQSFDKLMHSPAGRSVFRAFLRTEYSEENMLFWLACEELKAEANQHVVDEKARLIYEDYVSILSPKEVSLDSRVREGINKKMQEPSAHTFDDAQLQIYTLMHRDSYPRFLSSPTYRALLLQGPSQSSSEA

[12] = target: Ras-related C3 botulinum toxin substrate 1 (Homo sapiens) (UniProt P63000); assay: wildtype Rac1 GTP binding inhibitors, dose response, biochemical, multiplex bead flow cytometry (AID 1340;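 active = dose curve with midpoint inside tested range, moderate steepness, plateau gap beyond fit error, low compound glow and bead-link interference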); details: GST-Rac1 beads, Bodipy-FL-GTP binding; at 100 µM (top of the series) unless noted

CC1(C)C=C2[C@H]3CC[C@@H]4[C@@]5(C)CCC(=O)C(C)(C)[C@@H]5CC[C@@]4(C)[C@]3(C)CC[C@@]2(C(=O)O)CC1
RGS16–Galpha-o binding response [1]: 267%
RGS19–Galpha-o binding response [2]: -110%
RGS4–Galpha-o binding response [3]: 119% (active)
RGS7–Galpha-o binding response [4]: 114%
RGS8–Galpha-o binding response [5]: 134%
inhibition [6]: 0.1% (inactive)
binding response (% of control) [7]: 107% (inactive)
response (percent of control binding) [8]: 81.6% (inactive)
response (% of control binding) [9]: 107% (inactive)
binding response (% of control) [10]: 94.2% (inactive)
response (percent of control binding) [11]: 68.7% (inactive)

CCOC(=O)C1=C(c2ccccc2)N=C2SCC(=O)N2C1c1ccc(O)c(OC)c1 (stereo not given)
RGS16–Galpha-o binding response [1]: 222%
RGS19–Galpha-o binding response [2]: -290%
RGS4–Galpha-o binding response [3]: 121% (active)
RGS7–Galpha-o binding response [4]: 122%
RGS8–Galpha-o binding response [5]: 144%
inhibition [6]: 0% (inactive)
binding response (% of control) [7]: 109% (inactive)
response (percent of control binding) [8]: 108% (inactive)
response (% of control binding) [9]: 110% (inactive)
binding response (% of control) [10]: 106% (inactive)
response (percent of control binding) [11]: 104% (inactive)

CCOc1ccccc1-c1c2cc(O)c(=O)cc-2oc2cc(O)c(O)cc12
GTP binding signal, raw median fluorescence (lower = inhibition) (MCF (arbitrary fluorescence units)) [12]: 184

Cc1ccc(-n2c(SCC(=O)Nc3ncc(Cl)cc3Cl)nc3ccccc32)cc1
RGS16–Galpha-o binding response [1]: 13.7%
RGS19–Galpha-o binding response [2]: 134%
RGS4–Galpha-o binding response [3]: 86.2% (active)
RGS7–Galpha-o binding response [4]: 83.7%
RGS8–Galpha-o binding response [5]: 76.9%
inhibition [6]: 1% (inactive)
binding response (% of control) [7]: 103% (inactive)
response (percent of control binding) [8]: 105% (inactive)
response (% of control binding) [9]: 103% (inactive)
binding response (% of control) [10]: 104% (inactive)
response (percent of control binding) [11]: 113% (inactive)

Cc1cc(C)nc(/N=C2\NC(=O)CC(C(=O)O)N2c2ccc(Cl)cc2Cl)n1 (stereo not given)
RGS16–Galpha-o binding response [1]: 99.8%
RGS19–Galpha-o binding response [2]: 104%
RGS4–Galpha-o binding response [3]: 117% (active)
RGS7–Galpha-o binding response [4]: 170%
RGS8–Galpha-o binding response [5]: 107%
inhibition [6]: 0.1% (inactive)
binding response (% of control) [7]: 102% (inactive)
response (percent of control binding) [8]: 101% (inactive)
response (% of control binding) [9]: 102% (inactive)
binding response (% of control) [10]: 102% (inactive)
response (percent of control binding) [11]: 101% (inactive)

CC(C)Cc1nc(Nc2ccc(S(=O)(=O)N3CCCC3)cc2)c2nnn(Cc3ccccc3)c2n1
RGS16–Galpha-o binding response [1]: 260%
RGS19–Galpha-o binding response [2]: 48.9%
RGS4–Galpha-o binding response [3]: 135% (active)
RGS7–Galpha-o binding response [4]: 137%
RGS8–Galpha-o binding response [5]: 141%
inhibition [6]: 1.3% (inactive)
binding response (% of control) [7]: 94.8% (inactive)
response (percent of control binding) [8]: 91.8% (inactive)
response (% of control binding) [9]: 91.9% (inactive)
binding response (% of control) [10]: 90.6% (inactive)
response (percent of control binding) [11]: 95.9% (inactive)

CN(C)CCN=c1cc(-c2ccccc2)oc2ccc(Cl)cc12
RGS16–Galpha-o binding response [1]: 103%
RGS19–Galpha-o binding response [2]: 95.4%
RGS4–Galpha-o binding response [3]: 110% (active)
RGS7–Galpha-o binding response [4]: 155%
RGS8–Galpha-o binding response [5]: 102%
inhibition [6]: -3.8% (inactive)
binding response (% of control) [7]: 107% (inactive)
response (percent of control binding) [8]: 111% (inactive)
response (% of control binding) [9]: 113% (inactive)
binding response (% of control) [10]: 107% (inactive)
response (percent of control binding) [11]: 108% (inactive)

CCOc1cc(C(=O)N2CCc3cc(OC)c(OC)cc3C2)ccc1OC(F)F
RGS16–Galpha-o binding response [1]: 124%
RGS19–Galpha-o binding response [2]: -289%
RGS4–Galpha-o binding response [3]: 128% (active)
RGS7–Galpha-o binding response [4]: 159%
RGS8–Galpha-o binding response [5]: 105%

O=C(NC1CC1)c1ccc2c(c1)NC(=O)c1ccccc1S2
RGS16–Galpha-o binding response [1]: 113%
RGS19–Galpha-o binding response [2]: 370%
RGS4–Galpha-o binding response [3]: 113% (active)
RGS7–Galpha-o binding response [4]: 191%
RGS8–Galpha-o binding response [5]: 98.7%

CSc1ccc(CN2C(=O)NC3(CCCCCC3)C2=O)cc1
RGS16–Galpha-o binding response [1]: 99.1%
RGS19–Galpha-o binding response [2]: 1890%
RGS4–Galpha-o binding response [3]: 106% (active)
RGS7–Galpha-o binding response [4]: 219%
RGS8–Galpha-o binding response [5]: 97.9%
inhibition [6]: -1.7% (inactive)
binding response (% of control) [7]: 96.3% (inactive)
response (percent of control binding) [8]: 94.7% (inactive)
response (% of control binding) [9]: 96.5% (inactive)
binding response (% of control) [10]: 97.1% (inactive)
response (percent of control binding) [11]: 108% (inactive)

C/C(=C/C(=O)N1CCN(C)CC1)C(=O)O
RGS16–Galpha-o binding response [1]: 234%
RGS19–Galpha-o binding response [2]: -6.25%
RGS4–Galpha-o binding response [3]: 109% (active)
RGS7–Galpha-o binding response [4]: 105%
RGS8–Galpha-o binding response [5]: 125%
inhibition [6]: 0.5% (inactive)
binding response (% of control) [7]: 104% (inactive)
response (percent of control binding) [8]: 98.7% (inactive)
response (% of control binding) [9]: 105% (inactive)
binding response (% of control) [10]: 102% (inactive)
response (percent of control binding) [11]: 102% (inactive)

O=[N+]([O-])C(=c1ccc2c(c1)N1C3=C(CCCC3)CC3CCCCC31N=2)[N+](=O)[O-] (stereo not given)
RGS16–Galpha-o binding response [1]: 20.9%
RGS19–Galpha-o binding response [2]: 357%
RGS4–Galpha-o binding response [3]: 80.6% (active)
RGS7–Galpha-o binding response [4]: -195%
RGS8–Galpha-o binding response [5]: 43.8%

NC(=O)Cc1ccc2sc(-c3ccccc3)nc2c1
RGS16–Galpha-o binding response [1]: 23.6%
RGS19–Galpha-o binding response [2]: 149%
RGS4–Galpha-o binding response [3]: 94.3% (active)
RGS7–Galpha-o binding response [4]: 92.4%
RGS8–Galpha-o binding response [5]: 84%
inhibition [6]: -0.3% (inactive)
binding response (% of control) [7]: 98.7% (inactive)
response (percent of control binding) [8]: 43.6% (active)
response (% of control binding) [9]: 80% (inactive)
binding response (% of control) [10]: 55.9% (active)
response (percent of control binding) [11]: 78.6% (inactive)
